Experimental data taken from the supplement of paper PMC11624193, “Coupling cellular drug-target engagement to downstream pharmacology with CeTEAM” (Nature Communications, 2024).
Counter-ions that a name gives are not always drawn.

Each compound was assayed against PARP1 L713F-nLuc biosensor (HCT116) (UniProt P09874) (assay: PARP1 L713F-nLuc/akaLuc ratio relative to DMSO control (biosensor stabilization) (fold change); higher = more PARP1 biosensor stabilization (target engagement / stabilizer), active = hit call of the paper). Details: stock concentration (mM; final µM = stock mM x 1): 10; 24 h;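 active = log2 fold change beyond 2 SD from the library mean after excluding viability outliers; inactive = within 2 SD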.
Chain of PARP1 L713F-nLuc biosensor (HCT116) (P09874 whole entry L713F, looked up): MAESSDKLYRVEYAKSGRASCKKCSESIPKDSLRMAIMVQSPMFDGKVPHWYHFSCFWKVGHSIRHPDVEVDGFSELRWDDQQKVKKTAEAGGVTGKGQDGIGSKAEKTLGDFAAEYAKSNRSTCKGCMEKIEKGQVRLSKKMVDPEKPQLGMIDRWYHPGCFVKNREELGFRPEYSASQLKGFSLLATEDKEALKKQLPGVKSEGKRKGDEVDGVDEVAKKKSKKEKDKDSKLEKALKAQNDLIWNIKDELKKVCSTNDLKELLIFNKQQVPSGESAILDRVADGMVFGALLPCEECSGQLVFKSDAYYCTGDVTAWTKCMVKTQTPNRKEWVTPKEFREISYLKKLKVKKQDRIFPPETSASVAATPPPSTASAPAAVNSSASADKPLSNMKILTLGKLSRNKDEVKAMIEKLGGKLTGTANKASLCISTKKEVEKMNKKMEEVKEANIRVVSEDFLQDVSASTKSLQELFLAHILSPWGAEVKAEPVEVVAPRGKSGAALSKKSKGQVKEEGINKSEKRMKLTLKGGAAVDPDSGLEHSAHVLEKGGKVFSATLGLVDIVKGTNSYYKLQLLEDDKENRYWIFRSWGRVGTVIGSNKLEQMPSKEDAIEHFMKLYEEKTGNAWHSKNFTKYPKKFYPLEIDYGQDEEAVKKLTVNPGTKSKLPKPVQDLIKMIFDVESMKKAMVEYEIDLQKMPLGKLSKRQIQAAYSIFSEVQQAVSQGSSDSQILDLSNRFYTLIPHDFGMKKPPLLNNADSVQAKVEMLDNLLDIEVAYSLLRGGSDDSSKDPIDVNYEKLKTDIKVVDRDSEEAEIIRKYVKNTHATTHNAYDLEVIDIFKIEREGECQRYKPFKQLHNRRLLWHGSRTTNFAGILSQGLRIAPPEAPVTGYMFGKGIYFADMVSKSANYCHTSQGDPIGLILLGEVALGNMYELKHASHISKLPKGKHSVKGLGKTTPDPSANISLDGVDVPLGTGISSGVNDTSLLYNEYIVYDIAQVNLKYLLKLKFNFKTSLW

Question: For CN1CCN(c2ccc3nc(-c4c(N)c5c(F)cccc5[nH]c4=O)[nH]c3c2)CC1 [Dovitinib (TKI258) Lactate], which “PARP1 L713F-nLuc/akaLuc ratio” value is on record?
Answer: 0.754 (inactive)

Question: O=C(c1ccc(OCCN2CCCCC2)cc1)c1c(-c2ccc(O)cc2)sc2cc(O)ccc12 [Raloxifene HCl] was tested. Which “PARP1 L713F-nLuc/akaLuc ratio” value did it give?
Answer: 0.932 (inactive)

Question: With O=C(c1ccc(C(=O)N2CCC(N3CCCC3)CC2)c(Nc2ccccc2)c1)N1CCC(N2CCCC2)CC1 as the compound, how does the “PARP1 L713F-nLuc/akaLuc ratio” value read?
Answer: 0.936 (inactive)

Question: For O=c1[nH]c(N2CCC3(CC2)CN(CCO)c2cc(F)cc(F)c23)nc2c1CCCC2, which “PARP1 L713F-nLuc/akaLuc ratio” value is on record?
Answer: 0.755 (inactive)

Question: How did the “PARP1 L713F-nLuc/akaLuc ratio” value turn out when Cc1cn(-c2cc(NC(=O)c3ccc(C)c(Nc4nccc(-c5cnccn5)n4)c3)cc(C(F)(F)F)c2)cn1 [Radotinib] was run?
Answer: 0.904 (inactive)

Question: For Cc1cnc(Nc2ccc(OCCN3CCCC3)cc2)nc1Nc1cccc(S(=O)(=O)NC(C)(C)C)c1 [Fedratinib (hydrochloride hydrate)], which “PARP1 L713F-nLuc/akaLuc ratio” value is on record?
Answer: 0.551 (inactive)

Question: For CC1=C(CC[C@@H](C)CO[C@@H]2O[C@H](CO)[C@@H](O)[C@H](O)[C@H]2O)O[C@H]2C[C@H]3[C@@H]4CC=C5C[C@@H](O[C@@H]6O[C@H](CO)[C@@H](O[C@@H]7O[C@@H](C)[C@H](O)[C@@H](O)[C@H]7O)[C@H](O)[C@H]6O[C@@H]6O[C@@H](C)[C@H](O)[C@@H](O)[C@H]6O)CC[C@]5(C)[C@H]4CC[C@]3(C)[C@@H]12 [Pseudoprotodioscin], which “PARP1 L713F-nLuc/akaLuc ratio” value is on record?
Answer: 0.989 (inactive)

Question: COc1cc2nc(N3CCCC3)nc(NCCCCCN3CCCC3)c2cc1OC was tested. Which “PARP1 L713F-nLuc/akaLuc ratio” value did it give?
Answer: 0.881 (inactive)

Question: CNC(=O)c1cc(Oc2ccc(NC(=O)Nc3ccc(Cl)c(C(F)(F)F)c3)c(F)c2)ccn1 [Regorafenib (BAY 73-4506)] was tested. Which “PARP1 L713F-nLuc/akaLuc ratio” value did it give?
Answer: 0.687 (inactive)

Question: How did the “PARP1 L713F-nLuc/akaLuc ratio” value turn out when C[C@@H]1CCN(C(=O)CC#N)C[C@@H]1N(C)c1ncnc2[nH]ccc12 [Tofacitinib (citrate)] was run?
Answer: 0.775 (inactive)

Question: How did the “PARP1 L713F-nLuc/akaLuc ratio” value turn out when N#Cc1cc(F)cc(Oc2ccc3c(c2C(F)F)[C@@H](O)C(F)(F)S3(=O)=O)c1 was run?
Answer: 1.92 (inactive)

Question: How did the “PARP1 L713F-nLuc/akaLuc ratio” value turn out when CN(C)CCCN(CC[C@H](N)C(=O)O)C[C@H]1O[C@@H](n2cnc3c(N)ncnc32)[C@H](O)[C@@H]1O [GSK2807 (Trifluoroacetate)] was run?
Answer: 0.926 (inactive)

Question: Which “PARP1 L713F-nLuc/akaLuc ratio” value does the source give for C[C@]1(O)C[C@@H](c2nc(-c3ccc4ccc(-c5ccccc5)nc4c3)c3c(N)nccn32)C1 [Linsitinib (OSI-906)] here?
Answer: 0.715 (inactive)

Question: With O=C(/C=C\n1cnc(-c2cc(C(F)(F)F)cc(C(F)(F)F)c2)n1)NNc1ccccn1 [Verdinexor (KPT-335)] as the compound, how does the “PARP1 L713F-nLuc/akaLuc ratio” value read?
Answer: 0.35 (inactive)

Question: For C[C@]12CC[C@@H]3c4ccc(O)cc4C[C@@H](CCCCCCCCC[S+]([O-])CCCC(F)(F)C(F)(F)F)[C@H]3[C@@H]1CC[C@@H]2O (some centres undefined) [Fulvestrant], which “PARP1 L713F-nLuc/akaLuc ratio” value is on record?
Answer: 0.949 (inactive)

Question: For CC(C)=CCC/C(C)=C/Cc1c(O)c(CC=C(C)C)c2c(c1O)C(=O)C1=C[C@@H]3C[C@H]4C(C)(C)O[C@@](C/C=C(/C)C(=O)O)(C3=O)[C@@]14O2 [Gambogenic acid], which “PARP1 L713F-nLuc/akaLuc ratio” value is on record?
Answer: 1.04 (inactive)

Question: Which “PARP1 L713F-nLuc/akaLuc ratio” value does the source give for N#Cc1c(-c2ccccc2)cc(-c2cc(Br)ccc2O)[nH]c1=O here?
Answer: 0.708 (inactive)

Question: CC(C)c1c(C(=O)Nc2ccccc2)c(-c2ccccc2)c(-c2ccc(F)cc2)n1CC[C@@H](O)C[C@@H](O)CC(=O)O [Atorvastatin Calcium] was tested. Which “PARP1 L713F-nLuc/akaLuc ratio” value did it give?
Answer: 0.363 (inactive)

Question: For O=C(O)c1ccc(-c2c[nH]c3ncc(-c4ccccc4)cc23)cc1C1CCCC1, which “PARP1 L713F-nLuc/akaLuc ratio” value is on record?
Answer: 0.793 (inactive)

Question: Which “PARP1 L713F-nLuc/akaLuc ratio” value does the source give for C=CC(=O)N1CCC(Oc2cc3c(Nc4ccc(Cl)c(Cl)c4F)ncnc3cc2OC)CC1 [Poziotinib (HM781-36B)] here?
Answer: 1.28 (inactive)

Question: How did the “PARP1 L713F-nLuc/akaLuc ratio” value turn out when O=C1COc2c(CCNCCN(C(=O)CCNCCc3ccc(Cl)c(Cl)c3)C3CCCCC3)ccc(O)c2N1 [AZ505 (ditrifluoroacetate)] was run?
Answer: 0.634 (inactive)

Question: Cc1cc(C(C)Nc2ccccc2)c2nc(N3CCOCC3)cc(=O)n2c1 (centres undefined) was tested. Which “PARP1 L713F-nLuc/akaLuc ratio” value did it give?
Answer: 0.773 (inactive)

Question: With O=C(c1cccc(Br)c1)N1CCC(N2CCCC2)CC1 as the compound, how does the “PARP1 L713F-nLuc/akaLuc ratio” value read?
Answer: 0.886 (inactive)

Question: How did the “PARP1 L713F-nLuc/akaLuc ratio” value turn out when CC1=C2C(=O)O[C@@H](c3ccoc3)[C@]2(C)CCC1 [Fraxinellone] was run?
Answer: 0.831 (inactive)

Question: For Nc1[nH]c(=O)nc2c1ncn2[C@@H]1O[C@H](CO)[C@@H](O)[C@H]1O [Crotonoside], which “PARP1 L713F-nLuc/akaLuc ratio” value is on record?
Answer: 0.835 (inactive)

Question: Which “PARP1 L713F-nLuc/akaLuc ratio” value does the source give for C=C(C)[C@@H]1CCC(C)=C[C@H]1C1=C(O)C(=O)C(CCCCC)=C(NCc2ccccc2)C1=O here?
Answer: 1.39 (inactive)

Question: For Cc1ncccc1-c1cnc(NCc2c(F)ccc3c2CCO3)n2cnnc12, which “PARP1 L713F-nLuc/akaLuc ratio” value is on record?
Answer: 1.39 (inactive)

Question: Which “PARP1 L713F-nLuc/akaLuc ratio” value does the source give for Cn1ncc(NC(=O)c2nc(-c3c(F)cccc3F)sc2N)c1N1CC[C@@H](N)[C@H](F)CC1 here?
Answer: 0.793 (inactive)

Question: C[C@@H]1CCN(C(=O)CC#N)C[C@@H]1N(C)c1ncnc2[nH]ccc12 was tested. Which “PARP1 L713F-nLuc/akaLuc ratio” value did it give?
Answer: 0.783 (inactive)

Question: CC(C)(C)c1nc2c3cc[nH]c(=O)c3c3cc(F)ccc3c2[nH]1 [Pyridone 6] was tested. Which “PARP1 L713F-nLuc/akaLuc ratio” value did it give?
Answer: 0.692 (inactive)

Question: How did the “PARP1 L713F-nLuc/akaLuc ratio” value turn out when N#Cc1c[nH]c2ccc(-c3ccc(-c4c(O)cccc4O)cc3)cc12 was run?
Answer: 0.933 (inactive)

Question: With CCCCOc1ccc(CC(=O)NO)cc1 [Bufexamac] as the compound, how does the “PARP1 L713F-nLuc/akaLuc ratio” value read?
Answer: 1.03 (inactive)

Question: Which “PARP1 L713F-nLuc/akaLuc ratio” value does the source give for O=C(Nc1ccc(Cl)cc1)c1cc2ccccc2cc1O [Naphthol AS-E] here?
Answer: 1.09 (inactive)

Question: How did the “PARP1 L713F-nLuc/akaLuc ratio” value turn out when CN1CCN(c2ccc(-c3cccc(CN4CCOCC4)c3)cc2NC(=O)c2c[nH]c(=O)cc2C(F)(F)F)CC1 was run?
Answer: 0.636 (inactive)

Question: How did the “PARP1 L713F-nLuc/akaLuc ratio” value turn out when CN(C)Cc1ccc(-c2nc3cccc4c3n2CCNC4=O)cc1 was run?
Answer: 8.09 (active)

Question: For N#CCC1(n2cc(-c3ncnc4[nH]ccc34)cn2)CN(C2CCN(C(=O)c3ccnc(C(F)(F)F)c3F)CC2)C1 [Itacitinib adipate], which “PARP1 L713F-nLuc/akaLuc ratio” value is on record?
Answer: 1.05 (inactive)

Question: CO[C@H]1CNC[C@@H](OCC2CCC(F)(F)CC2)[C@@H]1Nc1ncc(-c2cncc(C)c2)c2cc(C)c(=O)[nH]c12 was tested. Which “PARP1 L713F-nLuc/akaLuc ratio” value did it give?
Answer: 1.63 (inactive)

Question: How did the “PARP1 L713F-nLuc/akaLuc ratio” value turn out when O=C(c1cncc(Br)c1)N1CCC(N2CCCC2)CC1 was run?
Answer: 1.73 (inactive)

Question: With c1cc(-c2cnn3cc(-c4ccc(OCCN5CCCCC5)cc4)cnc23)ccn1 [Dorsomorphin] as the compound, how does the “PARP1 L713F-nLuc/akaLuc ratio” value read?
Answer: 1.11 (inactive)
